Data: publication PMC5540273 (PLoS ONE, 2017)
Like-named read-outs stand apart in the source and are kept apart here.

Legend:
Settings in all cases: n = 1
ACVR2B = tested on: ACVR2B
ACVRL1 = tested on: ACVRL1
ADCK3 = tested on: T1, ADCK3
T1 construct: gene CABC1

ADCK4 = tested on: ADCK4
AKT1 = tested on: AKT1
AKT2 = tested on: AKT2
AKT3 = tested on: AKT3
ALK = tested on: ALK
AMPK-alpha1 = tested on: T2, AMPK-alpha1
T2 construct: gene PRKAA1

AMPK-alpha2 = tested on: T3, AMPK-alpha2
T3 construct: gene PRKAA2

[1] = concentration: 1 μM, replicates: in singlicate
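Note: KINOMEscan kinase panel screen.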

COc1ccc(Nc2nccc(-c3cccc(NC(=O)c4cc5cc(F)ccc5[nH]4)c3)n2)cc1 [GSK1229782]
%Inh (ACVR2B; [1]): 19%
%Inh (ACVRL1; [1]): 0%
%Inh (ADCK3; [1]): 8%
%Inh (ADCK4; [1]): 61%
%Inh (AKT1; [1]): 0%
%Inh (AKT2; [1]): 18%
%Inh (AKT3; [1]): 31%
%Inh (ALK; [1]): 29%
%Inh (AMPK-alpha1; [1]): 34%
%Inh (AMPK-alpha2; [1]): 18%

COc1ccc2nc(-c3cccc(C)n3)nc(Nc3ccncc3)c2c1 [GSK204919]
%Inh (ACVR2B; [1]): 0%
%Inh (ACVRL1; [1]): 0%
%Inh (ADCK3; [1]): 25%
%Inh (ADCK4; [1]): 3%
%Inh (AKT1; [1]): 0%
%Inh (AKT2; [1]): 5%
%Inh (AKT3; [1]): 0%
%Inh (ALK; [1]): 24%
%Inh (AMPK-alpha1; [1]): 0%
%Inh (AMPK-alpha2; [1]): 16%

Cc1ccc(NC(=O)Nc2cccc(C(F)(F)F)c2)cc1 [GSK955403]
%Inh (ACVR2B; 1 µM): 0%
%Inh (ACVRL1; 1 µM): 0%
%Inh (ADCK3; 1 µM): 5%
%Inh (ADCK4; 1 µM): 0%
%Inh (AKT1; 1 µM): 12%
%Inh (AKT2; 1 µM): 3%
%Inh (AKT3; 1 µM): 0%
%Inh (ALK; 1 µM): 0%
%Inh (AMPK-alpha1; 1 µM): 0%
%Inh (AMPK-alpha2; 1 µM): 0%

COc1ccccc1-c1ccc2c(NC(=O)C3CC3)n[nH]c2n1 [SB-711239]
%Inh (ACVR2B; [1]): 52%
%Inh (ACVRL1; [1]): 0%
%Inh (ADCK3; [1]): 11%
%Inh (ADCK4; [1]): 19%
%Inh (AKT1; [1]): 0%
%Inh (AKT2; [1]): 2%
%Inh (AKT3; [1]): 3%
%Inh (ALK; [1]): 18%
%Inh (AMPK-alpha1; [1]): 5%
%Inh (AMPK-alpha2; [1]): 13%

CCn1c(-c2cccnc2O)nc2cnccc21 [SB-736715]
%Inh (ACVR2B; [1]): 0%
%Inh (ACVRL1; [1]): 0%
%Inh (ADCK3; [1]): 0%
%Inh (ADCK4; [1]): 88%
%Inh (AKT1; [1]): 2%
%Inh (AKT2; [1]): 0%
%Inh (AKT3; [1]): 0%
%Inh (ALK; [1]): 0%
%Inh (AMPK-alpha1; [1]): 0%
%Inh (AMPK-alpha2; [1]): 0%

CS(=O)(=O)c1ccc(-c2c(-c3ncn[nH]3)sc(N3CCOCC3)c2C#N)cc1
%Inh (ACVR2B; [1]): 0%
%Inh (ACVRL1; [1]): 8%
%Inh (ADCK3; [1]): 3%
%Inh (ADCK4; [1]): 0%
%Inh (AKT1; [1]): 1%
%Inh (AKT2; [1]): 15%
%Inh (AKT3; [1]): 0%
%Inh (ALK; [1]): 9%
%Inh (AMPK-alpha1; [1]): 22%
%Inh (AMPK-alpha2; [1]): 8%

Nc1nc(-c2nccs2)c(-c2ccnc3ccccc23)s1 [GW693542]
%Inh (ACVR2B; [1]): 48%
%Inh (ACVRL1; [1]): 15%
%Inh (ADCK3; [1]): 0%
%Inh (ADCK4; [1]): 39%
%Inh (AKT1; [1]): 0%
%Inh (AKT2; [1]): 3%
%Inh (AKT3; [1]): 100%
%Inh (ALK; [1]): 36%
%Inh (AMPK-alpha1; [1]): 0%
%Inh (AMPK-alpha2; [1]): 12%

O=S(=O)(c1ccc(-c2ccnc3[nH]ccc23)cc1)N1CCCC1 [GSK846226]
%Inh (ACVR2B; [1]): 0%
%Inh (ACVRL1; [1]): 0%
%Inh (ADCK3; [1]): 7%
%Inh (ADCK4; [1]): 21%
%Inh (AKT1; [1]): 0%
%Inh (AKT2; [1]): 0%
%Inh (AKT3; [1]): 0%
%Inh (ALK; [1]): 10%
%Inh (AMPK-alpha1; [1]): 0%
%Inh (AMPK-alpha2; [1]): 0%

COc1ccccc1CNC(=O)c1cc(C(=O)c2ccccc2C)c[nH]1 [GSK364507]
%Inh (ACVR2B; [1]): 0%
%Inh (ACVRL1; [1]): 0%
%Inh (ADCK3; [1]): 13%
%Inh (ADCK4; [1]): 34%
%Inh (AKT1; [1]): 0%
%Inh (AKT2; [1]): 17%
%Inh (AKT3; [1]): 0%
%Inh (ALK; [1]): 21%
%Inh (AMPK-alpha1; [1]): 0%
%Inh (AMPK-alpha2; [1]): 0%

COc1cc2ncn(-c3cc(OCC4CCCO4)c(C(N)=O)s3)c2cc1OC (stereo not drawn) [GSK204607]
%Inh (ACVR2B; [1]): 0%
%Inh (ACVRL1; [1]): 0%
%Inh (ADCK3; [1]): 23%
%Inh (ADCK4; [1]): 12%
%Inh (AKT1; [1]): 0%
%Inh (AKT2; [1]): 0%
%Inh (AKT3; [1]): 0%
%Inh (ALK; [1]): 0%
%Inh (AMPK-alpha1; [1]): 0%
%Inh (AMPK-alpha2; [1]): 2%

COc1cc(Nc2nccc(N3CCC(NC(=O)Nc4cc(C)ccc4C)C3)n2)cc(OC)c1OC (stereo not drawn) [GSK1379762]
%Inh (ACVR2B; [1]): 0%
%Inh (ACVRL1; [1]): 0%
%Inh (ADCK3; [1]): 30%
%Inh (ADCK4; [1]): 49%
%Inh (AKT1; [1]): 0%
%Inh (AKT2; [1]): 0%
%Inh (AKT3; [1]): 0%
%Inh (ALK; [1]): 45%
%Inh (AMPK-alpha1; [1]): 0%
%Inh (AMPK-alpha2; [1]): 22%

Cc1cccc(-c2nc(Nc3cccc(C(N)=O)c3)c3ccccc3n2)n1 [GW876019]
%Inh (ACVR2B; [1]): 19%
%Inh (ACVRL1; [1]): 0%
%Inh (ADCK3; [1]): 20%
%Inh (ADCK4; [1]): 26%
%Inh (AKT1; [1]): 9%
%Inh (AKT2; [1]): 0%
%Inh (AKT3; [1]): 0%
%Inh (ALK; [1]): 22%
%Inh (AMPK-alpha1; [1]): 31%
%Inh (AMPK-alpha2; [1]): 0%

O=c1cc(N2CCOCC2)nc2n(Cc3cccc(Cl)c3Cl)ccn12 [GSK2286295]
%Inh (ACVR2B; [1]): 3%
%Inh (ACVRL1; [1]): 0%
%Inh (ADCK3; [1]): 27%
%Inh (ADCK4; [1]): 6%
%Inh (AKT1; [1]): 0%
%Inh (AKT2; [1]): 13%
%Inh (AKT3; [1]): 10%
%Inh (ALK; [1]): 48%
%Inh (AMPK-alpha1; [1]): 0%
%Inh (AMPK-alpha2; [1]): 16%

Nc1ncnc2[nH]c(-c3ccccc3)nc12 [AH5015]
%Inh (ACVR2B; [1]): 0%
%Inh (ACVRL1; [1]): 0%
%Inh (ADCK3; [1]): 25%
%Inh (ADCK4; [1]): 12%
%Inh (AKT1; [1]): 0%
%Inh (AKT2; [1]): 9%
%Inh (AKT3; [1]): 0%
%Inh (ALK; [1]): 33%
%Inh (AMPK-alpha1; [1]): 2%
%Inh (AMPK-alpha2; [1]): 17%

Cn1ccc2ncnc(Oc3cccc(C(=O)Nc4ccccc4)c3)c21
%Inh (ACVR2B; [1]): 1%
%Inh (ACVRL1; [1]): 0%
%Inh (ADCK3; [1]): 6%
%Inh (ADCK4; [1]): 17%
%Inh (AKT1; [1]): 0%
%Inh (AKT2; [1]): 0%
%Inh (AKT3; [1]): 10%
%Inh (ALK; [1]): 0%
%Inh (AMPK-alpha1; [1]): 0%
%Inh (AMPK-alpha2; [1]): 0%

Cc1cccc(-c2cc(Nc3ccncc3)c3ccccc3n2)n1 [GSK223675]
%Inh (ACVR2B; [1]): 0%
%Inh (ACVRL1; [1]): 0%
%Inh (ADCK3; [1]): 0%
%Inh (ADCK4; [1]): 11%
%Inh (AKT1; [1]): 0%
%Inh (AKT2; [1]): 0%
%Inh (AKT3; [1]): 0%
%Inh (ALK; [1]): 26%
%Inh (AMPK-alpha1; [1]): 0%
%Inh (AMPK-alpha2; [1]): 8%

Cc1cccc(-c2nc(C)cc(Nc3ccncc3)n2)n1 [GSK257997]
%Inh (ACVR2B; [1]): 7%
%Inh (ACVRL1; [1]): 0%
%Inh (ADCK3; [1]): 18%
%Inh (ADCK4; [1]): 24%
%Inh (AKT1; [1]): 0%
%Inh (AKT2; [1]): 3%
%Inh (AKT3; [1]): 0%
%Inh (ALK; [1]): 20%
%Inh (AMPK-alpha1; [1]): 3%
%Inh (AMPK-alpha2; [1]): 12%

Cc1ccc(-c2cc(-c3c[nH]nc3-c3ccccn3)ccn2)cc1 [GW684088]
%Inh (ACVR2B; [1]): 49%
%Inh (ACVRL1; [1]): 0%
%Inh (ADCK3; [1]): 22%
%Inh (ADCK4; [1]): 37%
%Inh (AKT1; [1]): 0%
%Inh (AKT2; [1]): 0%
%Inh (AKT3; [1]): 0%
%Inh (ALK; [1]): 16%
%Inh (AMPK-alpha1; [1]): 0%
%Inh (AMPK-alpha2; [1]): 0%
